# Assay results published in PubChem BioAssay AID588832 (Broad Institute, 2011).
# Hit rate of the full screen: of about 8,000 compounds, fewer than 10 were called active. Not all results are given here. A number with no mark means an inactive call. The rule behind the calls is not given here.
# Test system: hedgehog, isoform A (Drosophila melanogaster)
# Assay: Hh protein inhibition, biochemical readout – plate reader, single concentration, primary screen (AID 588832);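 note: 0% = neutral control wells and 100% = positive control wells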
# Details: Biochemical plate reader assay, at 30.3 µM, stronger effect = higher value
row,Structure (SMILES),inhibition
1,CCCn1c(CN2CCCCC2C)nc2c1c(=O)n(C)c(=O)n2C (stereo not given),3.57%
2,COc1ccc(-c2nc(C(=O)NCCCN3CCOCC3)cc3c2[nH]c2ccccc23)cc1OC,1.72%
3,Cc1cnc(NC(=O)CSc2nnc(COc3c(C)cccc3C)o2)s1,10%
4,O=C(c1cnn(-c2ccccc2)c1-n1cccc1)N1CCN(C2CCCCC2)CC1,9.55%
5,CCCNC(=O)CS(=O)(=O)Cc1nc(-c2ccccc2C)oc1C,24.1%
6,Cc1ccc(S(=O)(=O)Nc2ccccc2C(=O)Nc2sccc2C(=O)NN(C)C)cc1,7.69%
7,CCOc1ccc(C2C(C(=O)Nc3ccc(F)cc3)=C(C)Nc3nc(CCCO)nn32)cc1 (stereo not given),10%
8,C/C=C(/C)C(=O)OC1c2c(ccc3ccc(=O)oc23)OC(C)(C)C1OC(=O)/C(C)=C\C (stereo not given),5.23%
9,Cc1nc2sc(C(c3ccccc3)N3CCN(C)CC3)c(O)n2n1 (stereo not given),14.5%
10,COc1ccc(CN2CCN(C(=O)Cn3ncn4cccc4c3=O)CC2)c(OC)c1OC,2.17%
11,CCCCNC(=S)NCc1ccc2[nH]c(C)cc2c1,-0.909%
12,COc1c2c(c(C)c3c1C(=O)OC3)O[C@@]1(C)CC[C@@]3(O)C(C)(C)OC(=O)CC[C@]3(C)[C@H]1C2,-1.82%
13,C=CC[C@]12C[C@@H](OC)C(=O)C=C1O[C@@H](c1ccc(OC)c(OC)c1)[C@H]2C,8.62%
14,Cc1cc(Cl)cc2sc(NC(=O)c3ccco3)nc12,3.57%
15,C[C@H](NC(=O)[C@H]1N2C(=O)c3ccccc3C2SC1(C)C)C(=O)N1CCC[C@H]1CO (stereo not given in full),1.72%
16,CC1CCCN(S(=O)(=O)c2ccc3c(c2)C(C)(C)C(=O)N3C)C1 (stereo not given),20%
17,NC(=O)c1c(NC(=O)c2c(F)cccc2F)sc2c1CCN(Cc1ccccc1)C2,0%
18,Cc1cc2cc(CNS(=O)(=O)c3ccccc3)ccc2n1C,7.14%
19,COc1ccc2c(c1OC)C(=O)N1C2SC[C@H]1C(=O)NC1CCCCC1 (stereo not given in full),4.89%
20,Cc1ccc(C)c(NC(=O)CSc2nc3ccccc3nc2N2CCOCC2)c1,9.55%
21,Cc1cc2c(cc1S(=O)(=O)N1CCCCC1)OCC(=O)N2,10.9%
22,COc1ccc(NC(=O)c2cc(S(=O)(=O)N3CCc4ccccc43)cn2C)cc1,-3.51%

row,Structure (SMILES),inhibition
1,Cc1cc(C)n2c(SCC(=O)Nc3ccccc3)nnc2n1,-12.9%
2,CC(=O)c1ccc(NC(=O)CCS(=O)(=O)c2ccc3c(c2)n(C)c(=O)c(=O)n3C)cc1,1.81%
3,COC(=O)C(N)CCCCN (stereo not given),3.45%
4,Cc1cc(NS(=O)(=O)c2ccc(NC(=O)c3cnc4scc(C)n4c3=O)cc2)nc(C)n1,6.2%
5,O=C(CCC(=O)N1CCOc2ccccc21)N1CCOCC1,9.62%
6,COc1ccccc1C(=O)OCn1nnc2ccccc2c1=O,-5%
7,CCCCC(NC(C)=O)c1nc2ccccc2[nH]1 (stereo not given),5.42%
8,COC(=O)C1=C(C)n2cnnc2NC1c1ccc(Cl)cc1 (stereo not given),15%
9,O=C1C=C(O)c2c(O)cc(O)c(O)c2C1=O,93.1% (active)
10,Cn1c(=O)cc(N2CCc3ccccc32)[nH]c1=O,1.79%
11,CC(NC(=O)c1ccc(NC2=NC3CS(=O)(=O)CC3S2)cc1)c1ccccc1 (stereo not given),5.06%
12,Cc1ccc(NC(=S)NCc2ccc3[nH]c4c(c3c2)CCCC4)cc1,4.39%
13,COc1ccc2[nH]c3c(c2c1)CCN1C(=O)N([C@@H](C)C(=O)NCc2ccc(C)cc2)C(=O)[C@]31C,0%
14,Cc1cccc(NC(=O)CSc2nc3ccccc3nc2N2CC(C)OC(C)C2)c1 (stereo not given),3.85%
15,CC1CCCN(C(c2ccccc2)c2sc3ncnn3c2O)C1 (stereo not given),5.06%
16,CCSc1nnc2c(n1)OC(c1ccc(C(=O)O)cc1)N(C(C)=O)c1ccccc1-2 (stereo not given),0.848%
17,CCc1cccc(NC2c3ccccc3C(=O)N2c2ccc(C)cn2)c1 (stereo not given),5.06%
18,CC1CC(=O)c2c(cc3c(-c4c(O)cc(O)c5c(O)c6c(cc45)OC(C)CC6=O)c(O)cc(O)c3c2O)O1 (stereo not given),6.56%
19,COc1ccc(N(C(=O)c2ccncc2)S(=O)(=O)c2ccc(OC)c(OC)c2)cc1,11.1%
20,COCCn1c(SCC(=O)N2CCCc3ccccc32)nc2c(c1=O)SC(C)C2 (stereo not given),5.36%
21,Cc1ccc2c(c1)N(C(=O)CCC(=O)NCCCN1CCOCC1)CC(C)O2 (stereo not given),7.08%
22,CCOc1ccc(NC(=O)CSc2nc3ccccc3nc2N2CCOCC2)cc1,7.08%

row,Structure (SMILES),inhibition
1,O=C(Nc1ccccc1)N1CCC(n2c(=O)[nH]c3ccccc32)CC1,11.9%
2,Cn1c(=O)c2c(SCc3ccccn3)nc(CC(C)(C)C)nc2n(C)c1=O,4.58%
3,CCCc1cc(C(=O)NCC(C)C)no1,5.23%
4,CCOC(=O)C(C)n1cnc2c(nnn2-c2ccc(F)cc2)c1=O (stereo not given),7.02%
5,COc1ccc(Cc2nc(-c3ccc(Br)o3)no2)cc1OC,33.3%
6,Cc1ccc(NC(=O)C2CCCN(S(=O)(=O)c3ccc4[nH]c(=O)ccc4c3)C2)cc1C (stereo not given),0%
7,Cc1cc(C)cc(N2CC(c3nc4ccccc4n3C)CC2=O)c1 (stereo not given),5.06%
8,CC1C(=O)Nc2ccc(S(=O)(=O)N3CCN(c4cccc(Cl)c4)CC3)cc2NC1=O (stereo not given),7.02%
9,CCC1=Nc2cc(C(=O)O)ccc2Sc2ccccc21,1.79%
10,CSC1=NCCN1C(=O)c1ccc(S(=O)(=O)N2CCCC2)cc1,-1.85%
11,CCOc1ccc(-n2c(SCC(=O)N3CCc4ccccc43)nnc2-c2c[nH]c3ccccc23)cc1,13.3%
12,CCC(NS(=O)(=O)c1ccc(C)cc1)C(=O)N1CCN(c2ccccn2)CC1 (stereo not given),20.8%
13,O=C(COc1ccc2c(-c3ccccc3)cc(=O)oc2c1)N1C[C@H]2C[C@@H](C1)c1cccc(=O)n1C2,1.72%
14,Cn1cccc1Cc1nnc(SCC(=O)Nc2ccc(F)cc2)n1CCc1ccccc1,17.4%
15,Cc1[nH]c2ccccc2c1SCC(=O)N1CCCc2ccccc21,1.79%
16,CCOC(=O)N1CCc2c(sc(NC(=O)c3ccc(S(=O)(=O)N4CCCC4)cc3)c2C#N)C1,0%
17,COc1ccc(-c2nc(CS(=O)CC(=O)NCCC3=CCCCC3)c(C)o2)cc1 (stereo not given),7.69%
18,Cc1ccc2c(c1)N(CC(=O)NC1CCCC1)C(=O)c1cccnc1O2,16.7%
19,CCCNC(=O)C1=C(C)C(=O)OC12CCC(C)CC2 (stereo not given),9.55%
20,O=c1ccc2cc(S(=O)(=O)N3CCN(c4ccccc4F)CC3)ccc2[nH]1,-3.85%
21,CC(=O)c1ccc(NC(=O)C2CCCN2S(=O)(=O)c2ccc(C)cc2)cc1 (stereo not given),15.4%
22,O=C(NCCN1CCCC1)c1ccc2c(c1)N(Cc1ccc(F)cc1)C(=O)c1ccccc1S2=O (stereo not given),0.909%

row,Structure (SMILES),inhibition
1,COc1cccc(CNC(=O)COc2cc3c(c4oc(=O)cc(C)c24)CCC(C)(C)O3)c1,-8.44%
2,COC(=O)CN1C(=O)COc2ccc(Cl)cc21,16.7%
3,COc1cc(-c2cc(=O)c3c(O)c(OC)c(OC)c(OC)c3o2)cc(OC)c1OC,3.45%
4,Cc1cc(C)n2nc(S(=O)(=O)N(C)c3ccccc3)nc2n1,6.52%
5,CCOC(=O)N1CCN(C(=O)c2ccc3c(c2)N(Cc2ccc(F)cc2)CCS3)CC1,3.51%
6,CC(=O)c1ccc(N2CCN(C(=O)c3ccc(NC4=NC5CS(=O)(=O)CC5S4)cc3)CC2)cc1 (stereo not given),3.39%
7,CCn1c(C(=O)N2CCC(C(=O)NCc3ccc4c(c3)OCO4)CC2)cc2sccc21,8.81%
8,C=C1CCCC2OC(CC3=CC4/C(C)=C/CC(C)CC(/C=C(\C)C(O)C5CC(O)C(O)C(CCC(O)/C=C/C(C)=C/CCC6=NCCC(C3)C64C)O5)OC(=O)CC3OC(C(O)C1)C(O)C3O)CC(O)C2O (stereo not given),5.17%
9,O=c1c(Cc2ccccc2O)c(O)nc2n1CCCS2,3.39%
10,CC(=O)O[C@H]1C(=O)[C@@]2(C)C([C@H](OC(=O)c3ccccc3)[C@]3(O)C[C@H](OC(=O)[C@H](O)[C@@H](NC(=O)c4ccccc4)c4ccccc4)C(C)=C1C3(C)C)[C@]1(OC(C)=O)CO[C@@H]1C[C@H]2O (stereo not given in full),5.12%
11,Cc1c(C(=O)NNc2cc(=O)n(C)c(=O)n2C)cccc1[N+](=O)[O-],1.72%
12,Cc1oc(-c2ccc(Cl)cc2)nc1CS(=O)CC(=O)NCc1cccs1 (stereo not given),5.23%
13,Clc1ccccc1C1CC(c2ccccc2)Nc2ncnn21 (stereo not given),8.33%
14,Cc1ccc(Cl)cc1N1CCN(C(=O)COc2ccc(S(=O)(=O)NC(C)C)cc2)CC1,7.28%
15,CCOC(=O)N1CCC(N2Cc3cccc(C(=O)N4CCN(C5CCCCC5)CC4)c3C2=O)CC1,5.77%
16,O=C1C=C(O)c2cccc(O)c2C1=O,9.84%
17,Cc1ccc(C(=O)NCCSc2c(C)[nH]c3ccccc23)cc1[N+](=O)[O-],3.51%
18,CCCCOC(=O)c1cc(=O)[nH]c(=O)[nH]1,5.12%
19,O=c1cc(-c2ccc(O)cc2)oc2c(-c3c(O)cc(O)c4c(=O)cc(-c5ccc(O)cc5)oc34)c(O)cc(O)c12,3.51%
